Screening results: PubChem, several laboratories
ADAM10 inh – human ADAM10 inhibitors, primary screen, biochemical, QFRET, HTS; Disintegrin and metalloproteinase domain-containing protein 10 (Homo sapiens), O14672; recombinant ADAM10, EDANS/DABCYL FRET peptide cleavage, 3 h; inhibition, % at 7 µM; 370,000 tested, 0.62% active; AID 720582, 2013;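 active means inhibition above a per-campaign cutoff equal to the mean of compounds falling between control-based bounds plus 3 SD, cut at about 20% in these data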;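 further: 0% = DMSO wells while the 100% control is not disclosed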
GC-B act – human GC-B receptor activators, primary screen, HEK293 GC-B cells, cGMP TR-FRET, EC30 CNP; 370,000 tested, 0.11% active; 0% at EC30 CNP, 100% saturating CNP; activation, % at 10 µM; Atrial natriuretic peptide receptor 2 (Homo sapiens), P20594; AID 1920062, 2024;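 active means activation at 10 µM reaching about 35% in either raw or pattern-adjusted values, limit read from the data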
ADAM17 inh – ADAM17 inhibitors, primary screen, biochemical, QFRET; Disintegrin and metalloproteinase domain-containing protein 17 (Homo sapiens), P78536; recombinant ADAM17, EDANS/DABCYL FRET peptide cleavage; inhibition, % at 6.95 µM; 370,000 tested, 0.83% active;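 active means inhibition above the mean of compounds lying between control limits plus 3 SD, set per campaign, cut at about 8.5% in these data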;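 further: 0% = DMSO-only wells as the low control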
FAS-TE inh – FAS thioesterase domain inhibitors, primary screen, biochemical, fluorescence intensity, uHTS. Fatty acid synthase (Homo sapiens), P49327. recombinant FAS-TE, OMFH fluorogenic substrate, fluorescence endpoint. inhibition, % at 15 µM. 360,000 tested, 0.67% active;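 active means compounds whose normalised, plate-corrected inhibition of enzyme fluorescence in the single-dose primary screen is 50% or more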;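 further: 0% = DMSO with enzyme and 100% = substrate without enzyme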
GC-A act – GC-A stimulated cGMP production enhancers – HEK293 GC-A cells, cGMP TR-FRET, EC30 ANP, primary screen | Atrial natriuretic peptide receptor 1 (Homo sapiens), P16066 | 0% at EC30 ANP, 100% saturating ANP | activation, % at 10 µM | 370,000 tested, 0.14% active | AID 1671463, 2021; in the data active means activation above about 40%
Target sequence (P16066 whole entry, looked up): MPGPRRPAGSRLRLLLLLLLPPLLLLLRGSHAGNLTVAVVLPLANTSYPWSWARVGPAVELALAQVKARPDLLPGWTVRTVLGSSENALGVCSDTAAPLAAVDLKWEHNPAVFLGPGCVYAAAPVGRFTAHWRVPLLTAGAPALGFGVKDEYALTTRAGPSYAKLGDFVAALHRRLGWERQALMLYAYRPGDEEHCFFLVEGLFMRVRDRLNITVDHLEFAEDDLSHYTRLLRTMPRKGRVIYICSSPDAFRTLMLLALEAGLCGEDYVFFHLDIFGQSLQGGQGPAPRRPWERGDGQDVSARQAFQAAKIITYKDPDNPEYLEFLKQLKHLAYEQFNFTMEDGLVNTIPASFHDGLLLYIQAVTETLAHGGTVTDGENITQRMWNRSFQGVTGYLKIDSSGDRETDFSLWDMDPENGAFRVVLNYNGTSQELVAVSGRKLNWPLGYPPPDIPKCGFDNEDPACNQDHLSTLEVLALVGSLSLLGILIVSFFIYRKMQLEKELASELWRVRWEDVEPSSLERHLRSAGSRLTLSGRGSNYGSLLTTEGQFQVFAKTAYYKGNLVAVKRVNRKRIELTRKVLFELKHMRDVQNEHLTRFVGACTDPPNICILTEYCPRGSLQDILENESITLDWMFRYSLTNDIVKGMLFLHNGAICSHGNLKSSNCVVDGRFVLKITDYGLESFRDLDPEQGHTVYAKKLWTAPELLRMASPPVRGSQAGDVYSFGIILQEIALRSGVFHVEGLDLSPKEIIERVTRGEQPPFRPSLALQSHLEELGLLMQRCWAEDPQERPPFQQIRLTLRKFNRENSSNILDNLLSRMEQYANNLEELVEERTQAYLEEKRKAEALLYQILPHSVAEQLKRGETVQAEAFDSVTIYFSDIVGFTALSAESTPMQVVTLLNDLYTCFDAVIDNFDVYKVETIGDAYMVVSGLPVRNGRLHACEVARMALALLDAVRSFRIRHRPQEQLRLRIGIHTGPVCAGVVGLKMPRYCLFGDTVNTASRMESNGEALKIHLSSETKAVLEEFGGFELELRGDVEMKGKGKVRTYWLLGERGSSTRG
ADAM10 confirm – human ADAM10 inhibitors, confirmation, biochemical, QFRET, triplicate | 2,100 tested, 1% active | shares compounds with ADAM10 inh | inhibition, % at 6.95 µM | ADAM10 QFRET peptide cleavage, EDANS fluorescence;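 active means inhibition above about 20% chosen separately for each screening run, limit read from the data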;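 further: 0% = DMSO wells and 100% = marimastat wells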
ADAM17 ctr – ADAM17 inhibitors, counter-screen for ADAM10 exosite inhibitor project, biochemical, QFRET, high throughput; shares compounds with ADAM10 inh; ADAM17 QFRET peptide cleavage, EDANS fluorescence; inhibition, % at 6.95 µM; 2,100 tested, 0.5% active;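 active means mean triplicate inhibition above the solvent-only control wells' mean plus 3 SD, cut at about 12% in these data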;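 further: 0% = DMSO wells and 100% = marimastat wells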
ADAM10 counter – ADAM10 inhibitors, counter-screen for ADAM17 exosite inhibitor project, biochemical, FRET, human ADAM10; recombinant ADAM10, EDANS/DABCYL FRET peptide cleavage, 3 h; shares compounds with ADAM17 inh; 2,900 tested, 47% active; inhibition, % at 6.95 µM;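 active means mean inhibition over the triplicate runs exceeds the activity threshold set in the earlier primary screen, cut at about 20% in these data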;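 further: 0% = DMSO wells and 100% = marimastat wells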
ADAM17 confirm – ADAM17 inhibitors, hit retest, confirmation, biochemical, QFRET peptide cleavage | shares compounds with ADAM17 inh | recombinant ADAM17, EDANS/DABCYL QFRET peptide cleavage | inhibition, % at 6.95 µM | 2,900 tested, 65% active;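 active means mean inhibition across replicates above the hit cutoff set in the primary screen, cut at about 8.5% in these data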;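 further: 0% = DMSO wells and 100% = marimastat wells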
Numbers without * were called inactive; . = no result given. This is a sample that favours compounds with a hit; in the whole collection about 2% have one here.

SMILES	ADAM10 inh	GC-B act	ADAM17 inh	FAS-TE inh	GC-A act	ADAM10 confirm	ADAM17 ctr	ADAM10 counter	ADAM17 confirm
COc1cccc2sc(N(CCCN(C)C)C(=O)c3ccc(S(=O)(=O)N4CCc5ccccc5C4)cc3)nc12	5	-3	-2	8	-7	.	.	.	.
CN1CCN(c2ccc(NC(=O)c3cc([N+](=O)[O-])ccc3N3CCOCC3)cc2)CC1	2	-2	0	0	0	.	.	.	.
O=C(CNC(=O)c1[nH]cnc1C(=O)NC(c1ccccc1)c1ccccc1)OCc1ccccc1	21*	13	11*	15	1	9	3	29*	13*
COC(=O)Nc1ccc(S(=O)(=O)N2CCC(Cc3ccccc3)CC2)cc1	20*	3	11*	28	-2	7	3	35*	14*
CC1CCN(c2ccc(C(=O)Nc3ccc4c(c3)OCO4)cc2[N+](=O)[O-])CC1	20*	0	8.7*	42	3	6	2	30*	16*
Cc1cc(C(=O)COC(=O)c2ccc(O)cc2)c(C)n1CC1COc2ccccc2O1 (centres undefined)	26*	1	20*	6	4	7	3	13	8
CCOC(=O)[C@]12CCCCC/C=C\1N(CCc1ccc(Cl)cc1)C(=O)[C@H]2CC(=O)NCCC(C)C	8	0	-1	.	-1	.	.	.	.
CN(C)c1ccc(C2CNC(c3ccc(Cl)c([N+](=O)[O-])c3)c3[nH]c4ccccc4c32)cc1 (centres undefined)	3	-9	1	42	2	.	.	.	.
COc1cccc(OCCn2cccc2/C=C2/C(=N)N3OC(C)=CC3=NC2=O)c1	-2	2	-1	-2	-1	.	.	.	.
COc1ccc(NC(C)C(=O)N/N=C/c2ccccc2OCc2cccc(Br)c2)cc1 (centres undefined)	21*	-7	8.8*	32	-5	11	3	48*	22*
O=[N+]([O-])c1ccccc1NCCNc1ncc(C(F)(F)F)cc1Cl	6	-8	0	19	-5	.	.	.	.
Cc1ccc(S(=O)(=O)N2CCN(CC(=O)N/N=C\c3ccc(Cl)c([N+](=O)[O-])c3)CC2)cc1	2	-1	4	15	-11	.	.	.	.
CC(=O)N1c2ccc(S(=O)(=O)N3CCC(C(=O)N4CCN(c5cc(Cl)ccc5C)CC4)CC3)cc2CC1C (centres undefined)	23*	0	18*	42	-5	7	1	30*	17*
CCCN1CCCCC(NC(=O)c2ccc3ccccc3c2)C1=O (centres undefined)	-2	-3	-3	.	5	.	.	.	.
Cc1ccccc1OC(C)C(=O)Nc1ccc(S(=O)(=O)Nc2nccs2)cc1 (centres undefined)	-3	5	-1	1	2	.	.	.	.
CCc1ccc(NC(=O)c2ccc(F)c(S(=O)(=O)NCC3COc4ccccc4O3)c2)cc1 (centres undefined)	29*	-3	13*	31	-1	12	4	43*	19*
Cc1nc(N2CCN(S(=O)(=O)c3ccccc3)CC2)c2c3c(sc2n1)CC(C)CC3 (centres undefined)	6	-7	0	32	-3	.	.	.	.
C/C(CC(=O)Nc1ccc(Cl)c(Cl)c1)=N\NC(=O)Cc1ccccc1	8	3	5	16	-9	.	.	.	.
COC(=O)C/C=C/[C@H](C)[C@@H](NC(=O)C(F)(F)F)c1ccccc1Br	-2	-10	-4	.	3	.	.	.	.
Cc1ccccc1NC(C)C(=O)N/N=C/c1ccccc1OCc1cccc(Br)c1 (centres undefined)	24*	-5	9.7*	19	-7	17	6	16	14*
COc1ccc(C(=O)Nc2ccc(OCC(F)(F)C(F)F)c(C(F)(F)F)c2)cc1OC	26*	3	9.0*	26	-10	3	0	52*	20*
Cc1ccc(NS(=O)(=O)c2ccc(OCC(=O)Nc3cccc([N+](=O)[O-])c3)c(C)c2)cc1	23*	-10	3	37	-11	7	3	.	.
O=S(=O)(Nc1ccccc1)c1ccc(Oc2ncc(C(F)(F)F)cc2Cl)cc1	29*	-3	12*	33	3	5	2	35*	19*
OC(c1ccc(Cl)c(F)c1)c1ncc(-c2cccc(C(F)(F)F)c2)[nH]1 (centres undefined)	32*	-4	11*	43	-2	2	1	26*	14*
COC(=O)C1CN(Cc2ccccc2)CCS(=O)(=O)N1Cc1ccc(C(F)(F)F)cc1 (centres undefined)	-1	-4	-1	.	-4	.	.	.	.
CCN(CC)S(=O)(=O)c1ccc(C)c(NC(=O)CNc2cccc(S(=O)(=O)N3CCCC3)c2)c1	-2	-1	3	2	-4	.	.	.	.
